SMILES strings stand for the structures. Activity calls are given as the source filed them.

Experiment [1] concerns the target Albumin (Bos taurus) (UniProt P02769). In words: bovine serum albumin binders on microarray, profiling panel, artefact control for SMM control protein annotation, biochemical, small-molecule microarray, Alexa647 label, 635/667 nm fluorescence (AID 1118).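 Note: score merges 667 nm emission intensity and signal-to-noise per printed compound spot.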 To be noted: BSA-A647 binding, fluorescence 635 nm, higher = more signal.
Experiment [2] in a line: small-molecule microarray binders of probe aXIP, primary screen, biochemical, NeuroSMM set, 635/667 nm fluorescence (AID 1119).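 Note: probe is the protein aXip251-270 applied at 1 µg/mL to compound-printed slides; binding of probe to printed compounds measured as 667 nm fluorescence plus signal to noise.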 To be noted: higher = more signal, called active from +8 up or from −8 down.
Experiment [3] can be described thus: small-molecule binders of probe aNOTCH3, primary screen, biochemical, small-molecule microarray, 635/667 nm fluorescence (AID 1120).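 Note: probe is a biotin-tagged antibody raised against NOTCH3 rather than NOTCH3 protein; score merges spot fluorescence near 667 nm with spot signal to noise.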 The note with it: higher = more signal.
Experiment [4] in a line: small-molecule binders of probe aNOTCH2, primary screen, biochemical, small-molecule microarray, 635/667 nm fluorescence (AID 1121).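 Note: score merges feature fluorescence read at 667 nm with its signal to noise.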 To be noted: higher = more signal.
Experiment [5] has as its target Carbonic anhydrase 2 (Homo sapiens) (UniProt P00918). The experiment in a line: CAII small-molecule binders, profiling panel, biochemical, small-molecule microarray, Alexa647-labelled CAII (AID 1122). The note with it: CAII-A647 binding fluorescence, higher = more signal.
The nature of experiment [6]: COS7 lysate on small-molecule microarray, probe aHis, 635 nm (AID 1123).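 Note: z-score combines 667nm fluorescence intensity with signal-to-noise per printed compound spot.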 To be noted: COS7 cell lysate, fluorescence, higher = more signal.
Experiment [7] in a line: compound binding in COS7 lysate, probe aLAP1, primary screen, cell lysate, small-molecule microarray (AID 1124).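 Note: lysate comes from COS7 cells expressing LAP1 and is applied at 0.3 µg/mL; score merges spot fluorescence near 667 nm with signal-to-noise over triplicate slides.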 To be noted: probe aLAP1, fluorescence, higher = more signal.
For experiment [8], the system named is Sam68 (KHDRBS1). In words: Sam68 small-molecule binders, primary screen, biochemical, small-molecule microarray, 635 nm fluorescence (AID 1125).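 Note: score merges 667 nm channel intensity with signal to noise over triplicate slides.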 The note with it: small-molecule microarray binding, higher = more signal.
The subject of experiment [9] is Chordin-like protein 2 (CHRDL2). The experiment in a line: CHRDL2 small-molecule binders, primary screen, biochemical, small-molecule microarray, 635 nm fluorescence (AID 1126).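 Note: printed compound slides probed with Chrdl2 protein at 4 µg/mL for 1 h at 4 C; score merges 667 nm emission intensity with signal to noise over three replicate slides.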 The note with it: small-molecule microarray binding, fluorescence 635 nm; higher = more signal.
Experiment [10] has as its target Concanavalin-A (Canavalia ensiformis) (UniProt P02866). In words: ConA small-molecule binders, primary screen, artefact control for SMM control protein annotation, biochemical, small-molecule microarray, Alexa647 label, 635 nm (AID 1127).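 Note: z combines 667 nm emission intensity with signal-to-noise across three replicate slides.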 The note with it: ConA-A647 binding fluorescence, higher = more signal.
Experiment [11] can be described thus: anti-His antibody binders, primary screen, artefact control for SMM control protein annotation, biochemical, small-molecule microarray, 635 nm fluorescence (AID 1128).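 Note: score merges feature fluorescence with signal-to-noise for each printed compound spot.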 The note with it: anti-His Alexa647 antibody binding, higher = more signal.
Experiment [12] has as its system Human papillomavirus type 1a E7 protein (residues 1-88). The experiment in a line: HPV1a E7 small-molecule binders, primary screen, biochemical, small-molecule microarray, residues 1-88, 635 nm (AID 1129). The note with it: small-molecule microarray binding, fluorescence 635 nm; higher = more signal.
The target of experiment [13] is Focal adhesion kinase 1 (Homo sapiens) (UniProt Q05397). In words: small-molecule microarray binders of FAK, primary screen, biochemical, 635/667 nm fluorescence, BSA, DTT (AID 1130).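 Note: composite of spot emission at 667 nm and signal to noise over triplicate slides.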 To be noted: PTK2 binding, 635 nm fluorescence, higher = more signal.
Experiment [14] has as its system Fibrinogen (Alexa647-labelled). The experiment in a line: fibrinogen binders on compound microarrays, profiling panel, artefact control for SMM control-protein annotation, biochemical, small-molecule microarray, 635/667 nm fluorescence (AID 1131).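 Note: z-score merges 667 nm fluorescence with per-spot signal-to-noise over triplicate slides.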 The note with it: fibrinogen-A647 binding fluorescence, higher = more signal.
Experiment [15] concerns the target Follistatin (Homo sapiens) (UniProt P19883). The experiment in a line: follistatin binders on small-molecule microarrays, primary screen, biochemical, small-molecule microarray, 635/667 nm fluorescence (AID 1132). The note with it: FST binding, 635 nm fluorescence, higher = more signal.
The target in experiment [16] is Fibroblast growth factor 2 (Homo sapiens) (UniProt P09038). In words: FGF2 binders on small-molecule microarrays, primary screen, biochemical, small-molecule microarray, 635/667 nm fluorescence (AID 1133). To be noted: small-molecule microarray binding, FGF2, fluorescence 635/667; higher = more signal.
A short description of experiment [17]: mitochondrial membrane potential change in A549 cells, profiling panel, cell-based, JC-1 fluorescence, basal, 24 h, 100 nL (AID 1138).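 Note: A549 lung adenocarcinoma cells under basal conditions with no added stimulus; test concentration not given here.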 The note with it: higher = more signal.
Experiment [18] deals with Lefty1. In words: Lefty1 binders on small-molecule microarrays, primary screen, biochemical, small-molecule microarray, 635/667 nm fluorescence (AID 1139). To be noted: small-molecule microarray binding, fluorescence 635/667; higher = more signal.
For experiment [19], the system named is wheat germ agglutinin (Triticum aestivum), Alexa647-labelled. In words: wheat germ agglutinin binders on compound microarrays, profiling panel, artefact control for SMM control-protein annotation, biochemical, small-molecule microarray, 635/667 nm fluorescence (AID 1140).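 Note: score merges 667 nm feature emission with signal to noise over triplicate slides.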 The note with it: WGA-A647 binding, 635 nm fluorescence, higher = more signal.
In experiment [20] the target is Luciferin 4-monooxygenase (Photinus pyralis) (UniProt P08659). In words: firefly luciferase enzyme inhibitors, primary screen, biochemical, luminescence, purified enzyme, 2006 set (AID 1141).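 Note: cell-free assay with purified firefly luciferase at 100 ng per well in PBS; test concentration not given here.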 To be noted: SteadyGlo luminescence, 30 min, higher = more signal, called active from +8 up or from −8 down.
Chain of Luciferin 4-monooxygenase (Photinus pyralis) (P08659 whole entry, looked up): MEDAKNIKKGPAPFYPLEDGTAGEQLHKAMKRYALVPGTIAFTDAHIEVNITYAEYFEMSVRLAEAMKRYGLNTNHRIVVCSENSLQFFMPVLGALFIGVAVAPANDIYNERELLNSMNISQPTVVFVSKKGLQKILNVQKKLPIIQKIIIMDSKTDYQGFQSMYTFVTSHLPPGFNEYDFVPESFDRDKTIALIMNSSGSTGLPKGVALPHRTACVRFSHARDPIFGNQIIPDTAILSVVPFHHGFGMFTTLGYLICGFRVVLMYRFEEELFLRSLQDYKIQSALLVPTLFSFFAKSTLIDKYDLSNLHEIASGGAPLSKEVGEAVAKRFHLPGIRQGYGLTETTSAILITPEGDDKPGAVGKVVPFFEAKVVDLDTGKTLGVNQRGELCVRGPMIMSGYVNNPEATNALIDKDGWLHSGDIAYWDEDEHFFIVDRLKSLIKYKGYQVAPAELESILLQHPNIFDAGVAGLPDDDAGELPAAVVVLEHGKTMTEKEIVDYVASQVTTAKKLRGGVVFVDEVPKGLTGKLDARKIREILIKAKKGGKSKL

Chain of Albumin (Bos taurus) (P02769 whole entry, looked up): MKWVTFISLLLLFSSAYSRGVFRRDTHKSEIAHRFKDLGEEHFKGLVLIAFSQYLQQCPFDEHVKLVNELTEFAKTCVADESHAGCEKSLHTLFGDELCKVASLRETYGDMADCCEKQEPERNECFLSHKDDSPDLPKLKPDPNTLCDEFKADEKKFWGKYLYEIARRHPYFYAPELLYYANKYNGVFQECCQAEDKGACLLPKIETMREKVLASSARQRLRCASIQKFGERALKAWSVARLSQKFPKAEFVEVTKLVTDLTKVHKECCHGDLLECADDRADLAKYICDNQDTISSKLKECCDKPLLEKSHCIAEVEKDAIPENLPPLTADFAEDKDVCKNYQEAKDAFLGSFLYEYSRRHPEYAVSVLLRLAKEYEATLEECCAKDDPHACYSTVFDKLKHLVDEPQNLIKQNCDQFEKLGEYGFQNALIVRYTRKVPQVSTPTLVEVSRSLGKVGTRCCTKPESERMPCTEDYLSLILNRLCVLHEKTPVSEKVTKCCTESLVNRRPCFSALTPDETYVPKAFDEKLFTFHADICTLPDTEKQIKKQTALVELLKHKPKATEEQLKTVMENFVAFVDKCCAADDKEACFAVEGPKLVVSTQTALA
Chain of Concanavalin-A (Canavalia ensiformis) (P02866 whole entry, looked up): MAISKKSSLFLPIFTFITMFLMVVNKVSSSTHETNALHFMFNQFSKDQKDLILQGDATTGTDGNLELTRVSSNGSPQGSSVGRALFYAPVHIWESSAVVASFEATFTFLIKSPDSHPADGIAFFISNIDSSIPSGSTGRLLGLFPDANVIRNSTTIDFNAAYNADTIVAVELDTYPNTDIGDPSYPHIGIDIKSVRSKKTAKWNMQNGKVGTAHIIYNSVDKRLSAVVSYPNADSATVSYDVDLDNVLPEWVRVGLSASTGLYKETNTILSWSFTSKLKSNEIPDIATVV
Chain of Follistatin (Homo sapiens) (P19883 whole entry, looked up): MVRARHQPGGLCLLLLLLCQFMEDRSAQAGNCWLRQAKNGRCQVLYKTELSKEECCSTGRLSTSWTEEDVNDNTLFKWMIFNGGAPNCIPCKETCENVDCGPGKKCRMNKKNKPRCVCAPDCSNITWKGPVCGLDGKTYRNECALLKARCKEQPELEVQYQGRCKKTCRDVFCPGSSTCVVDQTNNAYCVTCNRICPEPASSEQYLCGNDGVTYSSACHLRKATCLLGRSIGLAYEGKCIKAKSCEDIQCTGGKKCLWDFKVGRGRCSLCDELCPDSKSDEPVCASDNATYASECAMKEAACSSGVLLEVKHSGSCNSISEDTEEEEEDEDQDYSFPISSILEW
Chain of Focal adhesion kinase 1 (Homo sapiens) (Q05397 whole entry, looked up): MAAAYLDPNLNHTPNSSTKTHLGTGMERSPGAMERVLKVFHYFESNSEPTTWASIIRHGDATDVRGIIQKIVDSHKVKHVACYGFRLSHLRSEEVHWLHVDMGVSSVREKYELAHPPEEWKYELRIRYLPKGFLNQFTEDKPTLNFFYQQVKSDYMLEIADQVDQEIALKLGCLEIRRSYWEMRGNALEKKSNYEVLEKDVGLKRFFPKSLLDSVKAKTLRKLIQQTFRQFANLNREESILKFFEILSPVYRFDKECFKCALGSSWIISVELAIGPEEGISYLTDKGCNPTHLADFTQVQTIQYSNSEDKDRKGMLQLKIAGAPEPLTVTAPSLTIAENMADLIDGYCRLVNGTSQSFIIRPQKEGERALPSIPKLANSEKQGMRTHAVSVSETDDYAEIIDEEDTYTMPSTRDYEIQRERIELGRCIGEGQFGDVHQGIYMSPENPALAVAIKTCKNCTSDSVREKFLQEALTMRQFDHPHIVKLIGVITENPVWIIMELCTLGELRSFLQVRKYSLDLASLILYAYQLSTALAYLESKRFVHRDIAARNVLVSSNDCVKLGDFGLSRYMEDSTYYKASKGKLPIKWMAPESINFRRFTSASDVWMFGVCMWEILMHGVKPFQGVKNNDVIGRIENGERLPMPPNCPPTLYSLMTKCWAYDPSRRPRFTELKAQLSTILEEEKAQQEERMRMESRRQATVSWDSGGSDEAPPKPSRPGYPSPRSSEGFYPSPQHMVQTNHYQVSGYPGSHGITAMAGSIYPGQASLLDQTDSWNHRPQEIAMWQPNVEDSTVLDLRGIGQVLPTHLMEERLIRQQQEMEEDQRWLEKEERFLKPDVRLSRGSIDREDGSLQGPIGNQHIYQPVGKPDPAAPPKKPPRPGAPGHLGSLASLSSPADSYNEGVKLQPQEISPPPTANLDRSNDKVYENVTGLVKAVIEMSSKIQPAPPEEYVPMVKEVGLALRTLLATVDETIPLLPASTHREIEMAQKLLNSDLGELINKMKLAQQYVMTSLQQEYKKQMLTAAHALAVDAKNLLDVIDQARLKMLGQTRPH
Chain of Fibroblast growth factor 2 (Homo sapiens) (P09038 whole entry, looked up): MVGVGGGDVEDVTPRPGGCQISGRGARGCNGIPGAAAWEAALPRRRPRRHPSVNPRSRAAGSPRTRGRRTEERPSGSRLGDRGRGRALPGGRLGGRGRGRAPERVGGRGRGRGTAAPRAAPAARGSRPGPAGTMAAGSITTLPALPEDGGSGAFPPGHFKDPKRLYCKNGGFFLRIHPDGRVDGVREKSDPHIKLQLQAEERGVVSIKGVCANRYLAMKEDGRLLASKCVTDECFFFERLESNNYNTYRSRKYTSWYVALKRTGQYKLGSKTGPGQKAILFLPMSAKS

Consider `[N-]=[N+]=NCc1ccccc1C[C@]1(C(=O)NCc2ccccc2)N=C(c2ccc(OCCCO)cc2)O[C@H]1c1ccccc1N=[N+]=[N-]`, for which the composite z-score in [1] is 0.841; in [3], 0.531; in [4], -0.098; in experiment [5], 0.476; in experiment [6], 1.91; in experiment [7], 0.317. Also, the composite z-score is 1.09 in [8]; -0.38 in experiment [9]; 0.822 in [10]; 1.99 in experiment [11]; 1.17 in experiment [12]; 1.54 in experiment [13]. In addition, the composite z-score in [14] was 0.967; in experiment [15] it was 0.931; in experiment [16], 1.49; in experiment [18], -0.875; in [19] it was 0.285. In addition, the composite Z-score in experiment [2] was 0.187 (inactive). Also, the z-score in [17] is -0.711; in experiment [20] it was -4.08 (inactive).

`COCCOC(=O)N1C(=O)[C@@]2(c3cc(C#CC4(O)CCCCCC4)ccc31)[C@H](c1ccc(OCCO)cc1)N1[C@H](c3ccccc3)[C@H](c3ccccc3)OC(=O)[C@H]1[C@@H]2C(=O)NC[C@H](O)c1ccccc1`: the composite z-score in experiment [1] is 0.203; in experiment [3] it was 0.0039; in [4], -0.115; in [5], 0.367; in experiment [6] it was 1.71; in experiment [7], 0.288. The composite z-score was 1.29 in experiment [8]; -0.0516 in [9]; 1.12 in experiment [10]; 1.67 in [11]; 1.21 in [12]; 0.184 in experiment [13]. Besides, the composite z-score came out at 0.946 in [14]; 1.15 in experiment [15]; 0.909 in experiment [16]; 0.907 in experiment [18]; 0.784 in experiment [19]. Besides, the composite Z-score in experiment [2] was -0.317 (inactive). Further, the z-score was -1.52 in [17] and -1.05 (inactive) in experiment [20].

With `C[C@H](c1ccccc1)N1C(=O)[C@H]2[C@@H]3C(=CC[C@H]2C1=O)C(=O)[C@H]1O[C@H]1[C@H]3O`, the composite z-score in [1] is 0.166; in [3], -0.111; in experiment [4] it was -0.147; in [5] it was -0.182; in experiment [6], -0.51; in [7] it was 0.172. The composite z-score in [8] is -0.136; in experiment [9], 1.02; in [10], 0.471; in [11] it was 1.36; in experiment [12] it was 0.336; in experiment [13], 0.204. For the same molecule, the composite z-score in [14] is 0.367; in experiment [15], 0.642; in [16], 0.565; in experiment [18], 0.708; in experiment [19], -0.0651. In experiment [2], the composite Z-score is -0.0238 (inactive). The z-score in experiment [17] is -0.732; in experiment [20], -1.47 (inactive).

`COC(=O)[C@@H]1N=C(c2ccc(OCCCO)cc2)O[C@@H]1c1ccccc1N=[N+]=[N-]`: the composite z-score in [1] was 0.731; in experiment [3], 0.149; in experiment [4] it was -0.0534; in experiment [5], 0.666; in experiment [6], 1.92; in experiment [7], 0.35. In addition, the composite z-score was 1.05 in experiment [8]; -0.456 in experiment [9]; 0.928 in experiment [10]; 1.99 in experiment [11]; 1.21 in experiment [12]; 0.942 in [13]. The composite z-score in experiment [14] was 0.077; in experiment [15] it was 0.499; in experiment [16], -0.253; in experiment [18], -0.394; in [19], 1.04. Moreover, the composite Z-score in experiment [2] was -0.384 (inactive). Besides, the figures for the z-score in experiment [17] and in [20] were 0.484 and -17.9 (active), respectively.

As to `CC(=O)OC[C@H]1O[C@@H](ON=C[C@@H](C)[C@H](OCc2ccccc2)C(C)C)[C@H](OC(C)=O)[C@@H](OC(C)=O)[C@@H]1OC(C)=O`, the composite z-score was -0.25 in experiment [1]; -0.0672 in experiment [3]; -0.159 in experiment [4]; -0.934 in [5]; -0.0857 in experiment [6]; -0.246 in experiment [7]. In addition, the composite z-score in [8] is 0.96; in [9], -0.838; in [10], 0.468; in [11], 0.133; in experiment [12] it was -0.19; in experiment [13], -0.0838. In addition, the composite z-score in [14] was -0.562; in [15], -1; in experiment [16] it was 0.225; in [18], -0.207; in [19], -0.0716. Besides, in [2], the composite Z-score was 0.0474 (inactive). The z-score in experiment [17] is 1.32; in [20], 0.0242 (inactive).

Regarding `CCOC(=O)NN=C1C[C@@H](O)[C@@H](O)[C@@H]2[C@@H]3C(=O)N(C4CCCCC4)C(=O)[C@@H]3CC[C@@H]12`, the composite z-score in experiment [1] was 0.272; in experiment [3], -0.0598; in experiment [4], -0.0534; in experiment [5] it was 0.0286; in [6] it was -0.636; in experiment [7], 1.25. The composite z-score is 0.39 in experiment [8]; 0.645 in experiment [9]; 0.616 in experiment [10]; 0.327 in experiment [11]; -0.18 in experiment [12]; 0.287 in experiment [13]. In addition, the composite z-score turned out to be 0.5 in experiment [14]; 0.267 in [15]; 0.365 in experiment [16]; 0.319 in experiment [18]; 0.0034 in [19]. The composite Z-score in experiment [2] was -0.288 (inactive). In addition, the z-score in experiment [17] is 0.497; in experiment [20], -0.182 (inactive).

(Values after PubChem BioAssay.)
